Results on 20 compounds are retold here after PubChem BioAssay.

Test [1] in a line: antimalarial activity against Dd2 strain (AID 2302;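 active = growth inhibition above 50% at the single 2 µM test dose, taken to imply half-maximal potency below 2 µM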;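 also: 0% = DMSO untreated growth and 100% = chloroquine plus artemisinin killed control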). The following applies: P. falciparum Dd2 in RBCs, LDH growth readout, 72 h; at 2 µM; hits give high values.
Test [2] can be described thus: HepG2 cytotoxicity, primary screen, cytotoxicity control for P. falciparum antimalarial project, cell-based, ATP luminescence (AID 2303;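 active = inhibition above 50%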;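 also: 0% = DMSO wells and 100% = digitonin-killed cells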). The following applies: HepG2 viability, 24-48 h, at 10 µM, hits give high values.
Test [3] addresses L-lactate dehydrogenase (Plasmodium falciparum (isolate CDC / Honduras)) (UniProt Q27743). Description: PfLDH activity inhibition – cell lysate, 3D7 strain, counter-screen for P. falciparum growth inhibition project (AID 2304).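 Also: 0% = vehicle and 100% = reference inhibitor.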 The following applies: P. falciparum 3D7 crude extract, LDH APAD/NBT absorbance; at 2 µM; hits give high values.
Test [4] is described as follows: inhibition of 3D7 malaria parasite growth – strain 3D7 (AID 2306).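 Also: 0% = DMSO wells and 100% = chloroquine plus artemisinin control wells.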 The following applies: P. falciparum 3D7 erythrocytic growth, LDH absorbance, 72 h; at 2 µM; hits give high values.
For test [5], the target named is Calcium-dependent protein kinase 1 (Plasmodium falciparum (isolate 3D7)) (UniProt P62344). Kind of test: PfCDPK1 kinase inhibitors, biochemical, TCAMS library (AID 1159585; cut-off not given, nearly all actives have IC50 up to about 0.98 µM;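 also: inhibitors leave more ATP so luminescence rises with inhibition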). The following applies: recombinant PfCDPK1, Kinase-Glo ATP depletion luminescence. (Kinase-Glo reads ATP consumption through a luciferase reaction.)
Test [6] deals with Plasmodium falciparum protein kinase 6 (PK6, PF3D7_1337100) (UniProt Q8IDW1). Description: PfPK6 kinase inhibitors, biochemical, TCAMS library (AID 1159586). The settings on record: recombinant PfPK6, Kinase-Glo ATP depletion luminescence.
For test [7], the target named is Protein kinase 7 (PK7), Plasmodium falciparum 3D7 (PF3D7_0213400) (UniProt Q7YTF7). Description: inhibition of Plasmodium PK7 catalytic activity – biochemical, TCAMS antimalarial set, Kinase-Glo luminescence (AID 1159587). The following applies: recombinant PfPK7, Kinase-Glo ATP depletion luminescence.
For test [8], the target named is Calcium-dependent protein kinase 4 (Plasmodium falciparum (isolate 3D7)) (UniProt Q8IBS5). Kind of test: PfCDPK4 kinase inhibitors, biochemical, TCAMS library (AID 1159588; cut-off not given, nearly all actives have IC50 up to about 0.91 µM). The following applies: recombinant PfCDPK4, Kinase-Glo ATP depletion luminescence.

Values without a mark were called inactive. For some of these results: Results with a measured potency or affinity are listed apart. Activity calls are given as the source filed them. Unless noted, no rule for the calls is given here.

Calcium-dependent protein kinase 1 (Plasmodium falciparum (isolate 3D7)), sequence (P62344 whole entry, looked up): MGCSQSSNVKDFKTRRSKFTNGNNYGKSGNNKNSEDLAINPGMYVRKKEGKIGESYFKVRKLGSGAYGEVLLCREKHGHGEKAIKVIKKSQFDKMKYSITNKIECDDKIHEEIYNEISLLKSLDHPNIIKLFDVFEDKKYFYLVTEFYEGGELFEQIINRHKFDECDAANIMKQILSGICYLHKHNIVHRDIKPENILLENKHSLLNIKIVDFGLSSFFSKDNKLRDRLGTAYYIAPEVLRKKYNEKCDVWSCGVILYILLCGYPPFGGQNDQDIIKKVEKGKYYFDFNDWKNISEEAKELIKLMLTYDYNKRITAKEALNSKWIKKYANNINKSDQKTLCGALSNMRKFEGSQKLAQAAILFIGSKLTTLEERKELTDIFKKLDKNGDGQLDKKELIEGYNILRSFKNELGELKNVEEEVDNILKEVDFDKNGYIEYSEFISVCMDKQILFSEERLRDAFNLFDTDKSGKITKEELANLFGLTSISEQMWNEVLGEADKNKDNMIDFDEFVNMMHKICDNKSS
Calcium-dependent protein kinase 4 (Plasmodium falciparum (isolate 3D7)), sequence (Q8IBS5 whole entry, looked up): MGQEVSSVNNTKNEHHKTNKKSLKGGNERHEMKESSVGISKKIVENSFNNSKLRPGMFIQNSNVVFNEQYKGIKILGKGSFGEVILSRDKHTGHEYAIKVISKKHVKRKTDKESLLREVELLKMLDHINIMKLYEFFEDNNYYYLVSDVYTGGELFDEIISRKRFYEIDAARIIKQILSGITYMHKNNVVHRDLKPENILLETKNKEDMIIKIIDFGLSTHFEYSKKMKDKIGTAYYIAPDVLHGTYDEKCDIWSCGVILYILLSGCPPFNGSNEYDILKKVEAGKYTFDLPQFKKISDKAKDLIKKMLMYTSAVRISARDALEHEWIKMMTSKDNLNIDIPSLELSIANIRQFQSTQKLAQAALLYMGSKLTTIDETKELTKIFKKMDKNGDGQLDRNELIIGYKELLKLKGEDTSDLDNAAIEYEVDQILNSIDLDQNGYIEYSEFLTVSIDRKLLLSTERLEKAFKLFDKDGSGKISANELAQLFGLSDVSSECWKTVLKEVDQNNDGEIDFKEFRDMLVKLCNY
L-lactate dehydrogenase (Plasmodium falciparum (isolate CDC / Honduras)), sequence (Q27743 whole entry, looked up): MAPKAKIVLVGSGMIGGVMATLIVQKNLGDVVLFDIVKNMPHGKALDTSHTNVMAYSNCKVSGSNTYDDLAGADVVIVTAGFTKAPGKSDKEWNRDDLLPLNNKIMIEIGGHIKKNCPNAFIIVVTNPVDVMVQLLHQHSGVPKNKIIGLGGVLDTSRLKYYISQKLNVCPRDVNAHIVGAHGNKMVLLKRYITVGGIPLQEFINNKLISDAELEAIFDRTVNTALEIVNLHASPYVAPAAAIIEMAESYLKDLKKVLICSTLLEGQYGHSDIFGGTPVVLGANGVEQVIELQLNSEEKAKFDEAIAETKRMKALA
Plasmodium falciparum protein kinase 6 (PK6, PF3D7_1337100), sequence (Q8IDW1 1-305): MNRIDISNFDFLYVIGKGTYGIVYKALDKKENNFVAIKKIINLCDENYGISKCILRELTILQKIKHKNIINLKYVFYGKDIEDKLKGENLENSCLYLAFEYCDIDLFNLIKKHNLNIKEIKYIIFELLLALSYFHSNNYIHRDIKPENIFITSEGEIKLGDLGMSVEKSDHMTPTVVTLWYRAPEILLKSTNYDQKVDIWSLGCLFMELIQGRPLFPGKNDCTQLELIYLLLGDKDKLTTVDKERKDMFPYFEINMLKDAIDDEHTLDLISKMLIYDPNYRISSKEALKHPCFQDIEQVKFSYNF
Protein kinase 7 (PK7), Plasmodium falciparum 3D7 (PF3D7_0213400), sequence (Q7YTF7 1-343): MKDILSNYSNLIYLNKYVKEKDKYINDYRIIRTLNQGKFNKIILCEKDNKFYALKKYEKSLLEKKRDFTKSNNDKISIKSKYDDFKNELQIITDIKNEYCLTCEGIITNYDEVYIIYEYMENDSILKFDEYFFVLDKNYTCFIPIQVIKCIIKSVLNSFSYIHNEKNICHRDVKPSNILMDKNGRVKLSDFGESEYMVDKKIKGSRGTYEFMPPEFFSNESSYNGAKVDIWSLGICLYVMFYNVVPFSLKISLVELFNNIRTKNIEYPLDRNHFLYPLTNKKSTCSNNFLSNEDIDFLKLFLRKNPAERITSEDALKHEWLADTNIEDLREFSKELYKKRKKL

The inhibition is the relative decrease from the control value, in per cent. On to `COc1ccccc1COc1c(C)nc(N)nc1N`, for which the growth inhibition in test [1] is 1%; in test [4], 98% (active). Further, the inhibition in test [2] was 32%; in test [3] it was -1%. In addition, the outcome in test [5], in test [6], in test [7] and in test [8] was inactive.

In the case of `COc1cccc(CN2CCCC(OC(c3ccc(F)cc3)c3ccc(F)cc3)C2)c1O` (stereo not given), the growth inhibition in test [1] and in test [4] was 95% (active) in each case. Further, the values for the inhibition in test [2] and in test [3] were 8% and 5%, respectively. The outcome in test [5], in test [6], in test [7] and in test [8] was inactive.

As for `Cc1nc(-c2ccc(-c3ccc(C(=O)Nc4ccc(C(C)C)c(OCCN(C)C)c4)cc3)c(C)c2)no1`, the growth inhibition in test [1] is 45%; in test [4], 99% (active). In addition, the inhibition in test [2] was 49%; in test [3] it was -2%. The outcome in test [5], in test [6], in test [7] and in test [8] was inactive.

As to `CCCCCCc1c(C)[nH]c2cc(OC)ccc2c1=O`, the growth inhibition in test [1] and in test [4] was 97% (active) each time. Further, the inhibition in test [2] was 10%; in test [3], 3%. For the same compound, the outcome in test [5], in test [6], in test [7] and in test [8] was inactive.

Turning to `O=C(NCC1CCCCC1)c1cc(=O)c2ccccc2o1`, the growth inhibition in test [1] was 77% (active); in test [4] it was 98% (active). The inhibition in test [2] was -1%; in test [3], -2%. Besides, the outcome in test [5], in test [6], in test [7] and in test [8] was inactive.

Consider `CCNc1cc(C(=O)N[C@@H](Cc2ccccc2)[C@H](O)CNC(C)Cc2cccc(Cl)c2)cc(N2CCCCS2(=O)=O)c1` (stereo not given in full), for which the growth inhibition was 77% (active) in test [1] and 98% (active) in test [4]. Moreover, the inhibition in test [2] was -6%; in test [3] it was 1%. Besides, the result in test [5], in test [6], in test [7] and in test [8] was inactive.

Take `O=C(NCc1cccc(Cl)c1)c1ccc(CNC2CCN(Cc3ccccc3)CC2)cc1`: the growth inhibition in test [1] was 50% (active); in test [4] it was 100% (active). The inhibition in test [2] is 13%; in test [3], 5%. Also, the result in test [5], in test [6], in test [7] and in test [8] was inactive.

On to `O=C(Nc1ccc(-c2ccccc2)cc1)Nc1cccc(Cn2nc(Cl)c(N3CCCNCC3)cc2=O)c1`, for which the growth inhibition is 37% in test [1] and 101% (active) in test [4]. Moreover, the inhibition in test [2] was 13%; in test [3], -2%. Moreover, the outcome in test [5], in test [6], in test [7] and in test [8] was inactive.

As for `O=C(c1cccc(-c2noc(C(F)(F)F)n2)c1)N1CCN(C(=O)c2ccc3cc[nH]c3c2)CC1`, the growth inhibition in test [1] was 85% (active); in test [4], 94% (active). For the same compound, the inhibition in test [2] is 15%; in test [3], -3%. Further, the outcome in test [5], in test [6], in test [7] and in test [8] was inactive.

On to `CCOC(=O)C1=C(C)N=c2sc(=Cc3cc(Cl)ccc3O)c(=O)n2C1c1cc(OC)c(OC)cc1Br` (stereo not given), for which the values for the growth inhibition in test [1] and in test [4] were 76% (active) and 97% (active), respectively. The results for the inhibition in test [2] and in test [3] were 6% and -2%, respectively. Besides, the result in test [5], in test [6], in test [7] and in test [8] was inactive.

`CC1(C)N=C(N)N=C(N)N1OCc1ccc2ccccc2c1CON1C(N)=NC(N)=NC1(C)C`: the growth inhibition in test [1] is 12%; in test [4] it was 96% (active). Also, the inhibition in test [2] is 8%; in test [3], 1%. In addition, the outcome in test [5], in test [6], in test [7] and in test [8] was inactive.

In the case of `O=C(Nc1cccc(Cl)c1)N[C@H]1CCN(Cc2ccc(OCCCN3CCCCC3)cc2)C1`, the growth inhibition in test [1] was -3%; in test [4], 99% (active). Besides, the inhibition in test [2] is 15%; in test [3], 1%. Also, the result in test [5], in test [6], in test [7] and in test [8] was inactive.

Consider `Cn1c(NC(=O)CCCCCNC(=O)c2ccc(O)c(-c3ccc(Cl)c(Cl)c3)c2)nc2ccccc21`, for which the values for the growth inhibition in test [1] and in test [4] were 55% (active) and 100% (active), respectively. Further, the inhibition in test [2] is -6%; in test [3], 7%. Further, the result in test [5], in test [6], in test [7] and in test [8] was inactive.

For the compound `O=C(Nc1ccc(I)cc1)N1CCc2sccc2C1CN1CCCCC1` (stereo not given), the growth inhibition was 0% in test [1] and 90% (active) in test [4]. In addition, the inhibition is 33% in test [2] and 6% in test [3]. The result in test [5], in test [6], in test [7] and in test [8] was inactive.

In the case of `Cc1cc(N2CCCC2)nc(Nc2ccc(NC(=O)c3ccc4c(c3)OCO4)cc2)n1`, the growth inhibition in test [1] was 67% (active); in test [4], 101% (active). For the same compound, the inhibition in test [2] is 26%; in test [3], -4%. Besides, the result in test [5], in test [6], in test [7] and in test [8] was inactive.

For the compound `Oc1cccc(Nc2nc(NCC3CCCO3)c3ccccc3n2)c1` (stereo not given), the growth inhibition is 87% (active) in test [1] and 100% (active) in test [4]. The inhibition in test [2] is -9%; in test [3], -1%. Besides, the result in test [5], in test [6], in test [7] and in test [8] was inactive.

Take `O[C@@H](c1ccc2ccccc2c1)[C@@H]1CN(CCc2ccccc2)CC[C@@]1(O)c1ccccc1`: the growth inhibition is 96% (active) in test [1] and 99% (active) in test [4]. For the same compound, the inhibition in test [2] and in test [3] was 1% throughout. Moreover, the outcome in test [5], in test [6], in test [7] and in test [8] was inactive.

`COc1cccc(NC(=O)[C@H](C(C)C)n2c(=O)[nH]c3ccccc3c2=O)c1`: the growth inhibition is 100% (active) in test [1] and 101% (active) in test [4]. Moreover, the inhibition in test [2] and in test [3] was -1% throughout. Also, the outcome in test [5], in test [6], in test [7] and in test [8] was inactive.

As to `OCCN1CCN(Cc2cccc(-c3ccc(-c4nc5ccc(C(F)(F)F)cc5[nH]4)s3)c2)CC1`, the growth inhibition in test [1] is 98% (active); in test [4], 101% (active). Further, the figures for the inhibition in test [2] and in test [3] were 42% and -5%, respectively. Moreover, the outcome in test [5], in test [6], in test [7] and in test [8] was inactive.

With `Nc1c2ccccc2nc2cc(C(F)(F)F)ccc12`, the growth inhibition in test [1] is 49%; in test [4], 101% (active). Moreover, the inhibition in test [2] was 8%; in test [3], 1%. Besides, the outcome in test [5], in test [6], in test [7] and in test [8] was inactive.
